The values below come from PubChem BioAssay.

The source made the active and inactive calls.

The nature of test [1]: A549 cell viability effects, profiling panel, calcein-AM fluorescence, 48 h, basal (AID 1162). The conditions noted are these: higher = more signal.
Test [2] is described as follows: adipocyte viability effects, profiling panel, cell-based, 3T3-L1 adipocytes, calcein-AM fluorescence, 48 h, basal (AID 1163). The conditions noted are these: 3T3-L1 adipocytes viability, higher = more signal.
The nature of test [3]: HepG2 cell viability effects, profiling panel, calcein-AM fluorescence, 48 h, basal (AID 1164). Particulars: higher = more signal.
Test [4] can be described thus: MM1S cell viability effects, profiling panel, calcein-AM fluorescence, 48 h, basal (AID 1165).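 Further: viability of MM1S multiple myeloma cells under basal unstimulated conditions.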 Particulars: higher = more signal.
Test [5] can be described thus: basal RPMI8226 viability, no added stimulus, profiling panel, cell-based, calcein-AM fluorescence, 48 h, PK04 Diversity Set (AID 1166).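 Further: cells grown under basal conditions without added stimulus.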 Particulars: RPMI8226 myeloma viability, higher = more signal.
Test [6] can be described thus: basal HepG2 mitochondrial membrane potential changes, profiling panel, cell-based, JC-1 fluorescence, 24 h, 100 nL compound (AID 1167). Particulars: higher = more signal.
Test [7] is described as follows: basal 3T3-L1 adipocyte mitochondrial potential changes, profiling panel, cell-based, JC-1 fluorescence, 3T3-L1 adipocytes, 24 h, 100 nL compound (AID 1168). The conditions noted are these: JC-1 mitochondrial fluorescence, higher = more signal, called active from +8 up or from −8 down.
Test [8] is described as follows: basal RPMI8226 mitochondrial membrane potential changes, profiling panel, cell-based, JC-1 fluorescence, 24 h, 100 nL compound (AID 1169). The conditions noted are these: RPMI8226 myeloma, JC-1 mitochondrial potential fluorescence, higher = more signal.
A short description of test [9]: basal MM1S mitochondrial membrane potential changes, profiling panel, cell-based, JC-1 fluorescence, 24 h, 100 nL compound (AID 1170). Particulars: higher = more signal.
A short description of test [10]: A549 lung cancer cell viability effects, profiling panel, resazurin fluorescence, 24 h, PK04 Diversity Set (AID 1171). Particulars: higher = more signal, called active from +8 up or from −8 down. For orientation: Alamar Blue is a resazurin reagent that responds to reducing activity.
Further: test concentration not given here.

With `COC(=O)[C@@]1(Cc2ccc(OC)cc2)[C@H]2c3cc(C(=O)N4CCCC4)n(Cc4ccc(C(F)(F)F)nc4)c3C[C@H]2CN1C(=O)c1ccccc1`, the z-score in [1] was -1.3; in test [2], 0.202; in [3] it was 0.0749; in [4] it was -1.03; in test [5] it was -1.33; in [6], 0.952. Further, the z-score in [7] was -1.59 (inactive); in test [8], -0.779; in [9], -1.69; in test [10] it was -0.266 (inactive).
With `C=CCC(OC(C)=O)[C@@H]1[C@@H](N(Cc2cccc3ccccc23)C(=O)Cc2ccc(OC)cc2)c2cc(OCCCO)ccc2N1C(=O)c1ccc2ccccc2c1` (stereo not given in full), the z-score in test [1] is 1.19; in test [2] it was 2.02; in [3] it was 0.692; in test [4], 0.357; in [5], 1.19; in test [6] it was 2.55. Further, the z-score in [7] was 0.443 (inactive); in [8], 0.066; in test [9], 0.433; in test [10], 0.445 (inactive).
Take `C=CCC(OC(C)=O)[C@@H]1[C@@H](N(Cc2cccc3ccccc23)C(=O)c2ccc(-c3ccccc3)cc2)c2cc(OCCCO)ccc2N1C(=O)Cc1ccc2ccccc2c1` (stereo not given in full): the z-score in [1] is -0.217; in test [2], 0.153; in test [3] it was 0.581; in test [4], -1.54; in [5], -0.729; in test [6], 1.9. Besides, the z-score in test [7] was -0.407 (inactive); in test [8], -0.342; in [9] it was 0.164; in test [10] it was 0.706 (inactive).
For the molecule `C=CCC(OC(C)=O)[C@@H]1[C@@H](N(Cc2cccc3ccccc23)C(=O)Cc2ccc(OC)cc2)c2cc(OCCCO)ccc2N1C(=O)Cc1ccc2ccccc2c1` (stereo not given in full), the z-score was -0.105 in test [1]; 0.759 in [2]; -0.472 in test [3]; 0.0986 in [4]; -1.36 in [5]; 3 in test [6]. Besides, the z-score in [7] was -0.199 (inactive); in test [8], -0.226; in [9], 0.0724; in [10], 0.719 (inactive).
`COc1cc(CO)cc(I)c1O[C@H]1C=C(C(=O)NCCO)C[C@@H](NC2CCCCCC2)[C@@H]1O`: the z-score in test [1] is -0.226; in [2], -0.174; in test [3], 0.806; in test [4], -3.23; in [5] it was -0.334; in [6], 1.09. Further, the z-score in test [7] is 0.426 (inactive); in [8] it was -0.441; in test [9], -3.21; in [10], 0.406 (inactive).
With `C=C(C)[C@@H]1CC=C(C(O)C2C=CC3C(=O)N(c4ccccc4)C(=O)C3N2Nc2ccc([N+](=O)[O-])cc2)CC1` (stereo not given in full), the z-score in test [1] is 0.485; in test [2], 0.153; in test [3] it was 0.736; in test [4] it was -0.807; in test [5], -0.493; in test [6], -0.307. Besides, the z-score in test [7] is -2.47 (inactive); in test [8] it was -0.507; in test [9], 0.451; in test [10], -0.963 (inactive).
For the molecule `CCOC(=O)C[C@H]1[C@H](OC(=O)c2cc3ccccc3oc2=O)[C@@H](NC(=O)CC(C)C)c2cc(OCCCO)ccc2N1C(=O)Cc1ccc(OC)cc1`, the z-score is 0.746 in [1]; 0.967 in test [2]; 0.535 in test [3]; 0.12 in [4]; 0.28 in test [5]; 0.433 in test [6]. In addition, the z-score was -0.119 (inactive) in test [7], 0.421 in test [8], 0.328 in test [9] and -0.546 (inactive) in [10].
In the case of `O=C1O[C@@H](c2ccccc2)[C@@H](c2ccccc2)N2[C@@H](c3ccccc3OCCO)[C@]3(C(=O)Nc4ccc(C#CCCO)cc43)[C@@H](C(=O)NC[C@H](O)c3ccccc3)[C@H]12`, the z-score in test [1] was -0.31; in [2] it was 0.323; in test [3] it was 0.997; in [4], 0.16; in [5] it was -0.0269; in test [6] it was -1.16. Besides, the z-score in test [7] is 0.00583 (inactive); in [8], -0.471; in test [9], -0.596; in test [10], 0.682 (inactive).
On to `CC=CC(O)C1C=CC2C(=O)NC(=O)C2N1Nc1ccc(Cl)cc1Cl` (stereo not given), for which the z-score in [1] is -1.54; in test [2], -0.883; in test [3], -1.14; in test [4], -0.866; in test [5], -0.624; in test [6], -2.04. Moreover, the z-score in [7] was -1.04 (inactive); in test [8], 0.501; in test [9], -0.446; in test [10] it was -0.458 (inactive).
With `COc1ccc(NN2C(C(O)c3ccc(I)cc3)C=CC3C(=O)N(C4CCCCC4)C(=O)C32)cc1` (stereo not given), the z-score was -0.302 in test [1]; -0.971 in test [2]; 0.181 in [3]; -1.06 in test [4]; 0.295 in test [5]; 0.126 in test [6]. Also, the z-score in test [7] was 0.0889 (inactive); in test [8], 0.0764; in test [9], -1.65; in [10], 1.47 (inactive).
Turning to `CCCCC(O)C1C=CC2C(=O)N(c3ccccc3)C(=O)C2N1Nc1ccc([N+](=O)[O-])cc1` (stereo not given), the z-score in test [1] was 0.286; in test [2], -0.229; in test [3], 0.0784; in test [4], -0.72; in test [5], -0.438; in test [6], -0.573. The z-score in test [7] is -1.08 (inactive); in test [8], -0.147; in test [9] it was -0.745; in [10], 0.113 (inactive).
As for `C=CCC(OC(C)=O)[C@@H]1[C@@H](N(Cc2cc3ccccc3o2)C(=O)c2cccc3ccccc23)c2cc(OCCCO)ccc2N1C(=O)c1ccc2ccccc2n1` (stereo not given in full), the z-score is 0.375 in test [1]; 0.756 in test [2]; 0.601 in test [3]; -1.14 in test [4]; -2.01 in [5]; 2.42 in [6]. For the same molecule, the z-score in test [7] was -0.961 (inactive); in test [8] it was -0.211; in test [9] it was -0.245; in test [10] it was -0.985 (inactive).
As for `CC(C)(C)N1CC=CC23O[C@@H]4C=CCOC(=O)[C@@H]4[C@H]2C(=O)N(CCO)[C@@H]3C1=O` (stereo not given in full), the z-score in [1] was -0.247; in [2] it was -0.229; in test [3], -0.112; in [4], 0.0476; in test [5], -0.46; in [6], -0.731. In addition, the z-score in [7] is 0.316 (inactive); in test [8], 0.0281; in [9], -0.537; in test [10], -0.465 (inactive).
On to `COC(=O)[C@@]1(Cc2ccccc2)[C@H]2c3cc(C(=O)N(C)C)n(Cc4ccc(S(C)(=O)=O)cc4)c3C[C@H]2CN1C(=O)c1ccccc1`, for which the z-score in test [1] was -1.12; in test [2], 1.09; in [3] it was -0.827; in test [4] it was 0.0168; in [5], -1.39; in test [6], 2.64. The z-score in test [7] is -1.06 (inactive); in [8], -0.656; in [9], 0.485; in test [10], -1.59 (inactive).
For `CN1C(=O)C2C(C1=O)C1C=C(CCCO)C2C(C2CC2)N1Cc1cccc(OC(F)(F)F)c1` (stereo not given), the z-score in [1] was -0.379; in [2], 0.116; in test [3], -0.814; in test [4] it was -0.517; in test [5], -0.781; in [6], 0.217. Also, the z-score in test [7] was -0.423 (inactive); in test [8], -0.00892; in test [9] it was 0.389; in test [10], -0.0655 (inactive).
On to `COC(=O)[C@@]1(Cc2ccc(OC)cc2)[C@H]2c3cc(C(=O)N4CCCC4)n(Cc4c(CO)[nH]cc(C)c4=O)c3C[C@H]2CN1C(=O)c1ccccc1`, for which the z-score in test [1] is -0.37; in [2], 0.454; in [3], 0.375; in test [4] it was -0.206; in [5], 0.501; in test [6], 2.94. The z-score is 0.926 (inactive) in test [7], 0.166 in [8], -1.19 in test [9] and 0.582 (inactive) in test [10].
